Screening data as filed in PubChem.
Compounds with a hit are over-represented: about 2.3% of the library has one in this group of screens.
Coupling enz = counter-screen for Giardia aldolase inhibitors: coupling enzyme system. activity change, negative = inhibition, % at 58.2 µM, hits read low. coupling enzyme system counterscreen, AmpLite Red fluorescence. actives 0.67% (n = 290,000); in the data active means activity change below about -30%
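Activity here indicates interference with the coupling reaction, not aldolase inhibition. Compounds at 57.5 uM final met coupling enzymes for 10 min at RT; substrate and AmpLite Red detection followed, with a 525/598 nm fluorescence read after 20 min.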
Tau FP inhib = inhibitors of human tau fibril formation; P10636; K18 P301L tau heparin fibrillization, Alexa594 FP, 6 h; Potency, µM (doses to about 57.7 µM), inactives show top-dose activity, negative = inhibition, most hits filed as inhibitors; actives 0.39% (n = 280,000); further: potency means the concentration at half of the fitted maximal effect; nearly all actives have a fitted effect of over 55% in size
Target sequence (P10636 561-689 P618L limits assumed): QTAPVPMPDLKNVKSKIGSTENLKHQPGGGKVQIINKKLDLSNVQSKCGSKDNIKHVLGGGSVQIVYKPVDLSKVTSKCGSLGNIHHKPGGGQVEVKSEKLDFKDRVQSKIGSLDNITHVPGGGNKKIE
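FP of Alexa 594-tau after heparin (20 uM) induction. Substrate: human K18 P301L, 15 uM unlabeled, 0.24 uM labeled. Buffer 100 mM sodium acetate pH 7. 6 hr, 37 C.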
USP1-UAF1 inh = inhibitors of human USP1/UAF1 deubiquitinase; O94782; recombinant USP1/UAF1, Ub-Rhodamine cleavage fluorescence; actives 0.23% (n = 390,000); Potency, µM (highest dose often 57.1 µM), without a hit: at the top dose activity change, negative = inhibition, hits mostly inhibitors; further: potency means the concentration at half of the fitted maximal effect; nearly all actives have a fitted effect of over 60% in size
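USP1/UAF1 complex (1 nM) preincubated 15 min at room temperature with compound, then Ub-Rho substrate (150 nM final) added. Kinetic fluorescence at 480/540 nm over 6 reads at 60 s intervals; 50 mM HEPES pH 7.8, 0.5 mM EDTA, 0.1 mg/ml BSA, 1 mM TCEP, 0.01% Tween-20.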
Tau fluor counter = counter-screen for tau fibril formation inhibitors | actives 0.93% (n = 280,000) | Potency, µM (series often up to 57.7 µM), for inactives: top-dose activity change, negative = decrease | tau K18 P301L Alexa594 fluorescence, heparin fibrillization; further: potency means the concentration at half of the fitted maximal effect; nearly all actives have a fitted effect of over 55% in size
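Human K18 P301L tau (15 uM unlabeled plus 0.24 uM Alexa 594-labeled, final) in 100 mM sodium acetate pH 7 was mixed with compound and 20 uM heparin and incubated 6 hr at 37 C.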
Tau fibril ThT = tau fibrillization inhibition (ThT binding) | P10636 | recombinant tau K18 P301L, heparin-induced fibrillization, ThT fluorescence | Potency, µM (doses to about 57.4 µM), for the others: at the top dose activity, negative = inhibition, hits mostly inhibitors | actives 2.1% (n = 270,000) | AID 1460; further: potency means the concentration at half of the fitted maximal effect; nearly all actives have a fitted effect of over 55% in size
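ThT emission at 510 nm, taken 1 hr after adding 30 uM dye, quantifies aggregates formed when 20 uM heparin acts on human tau K18 P301L for 6 hr at 37 C.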
An asterisk follows results filed as active; ? = inconclusive; / = no result given; [ ] = dose if it differs, or a comment. Unless noted, the call rests on the fitted dose curve; in most records, active means well fitted curve in the direction sought with a large enough effect; inconclusive means small, poorly fitted or top-dose-only effect, or another doubt; inactive means no such curve, though single readings can be large; an effect the other way counts as inactive or inconclusive. On the % scale 0 is the no-effect control and ±100 the full control effect.

SMILES	Coupling enz	Tau FP inhib	USP1-UAF1 inh	Tau fluor counter	Tau fibril ThT
CC(=O)Oc1ccc2oc(/C=C/N(C)C)c([N+](=O)[O-])c2c1	-1	10%	-20%	-16%	28µM*
CC(=O)Nc1ccc(Nc2nc(-c3sc(NC(C)=O)nc3C)cs2)cc1	-5	/	-16%	/	/
CN(C)c1ccc(S(=O)(=O)NCC(=O)OCC(=O)Nc2cc(Cl)cc(Cl)c2)cc1[N+](=O)[O-]	-1	?	-3%	?	28µM*
COc1cccc(-c2nc(SCC(=O)Nc3ccc4c(c3)OCCO4)c(-c3ccccc3)[nH]2)c1	/	-10%	-24%	5.6µM*[quencher]	?
Cc1nn(-c2ccccc2)c2c1C(c1ccccc1)C(C#N)=C(N)O2 (configuration not stated)	2	5%	-18%	-18%	?
CC1=C(/C=C/C(=C/C=C/C(C)=C/C(=O)O)c2ccc(C)cc2)C(C)(C)CCC1	1	?	/	-17%	?
Cc1cc(O)c(C(C)C)cc1NC(=O)Nc1cccc2ccccc12	0	18%	-15%	25µM*[quencher]	?
CC(=O)N1C(=O)/C(=C2\SC(=S)N(c3c(C)n(C)n(-c4ccccc4)c3=O)C2=O)c2ccccc21	-40*	-15%	?	-16%	?
COc1cccc2c1C(=O)c1c(O)c3c(c(O)c1C2=O)C[C@@](O)(C(=O)CO)C[C@@H]3O[C@H]1C[C@H](N)[C@@H](O)[C@H](C)O1	/	/	28µM*	/	/
COc1cc2c(c(OC)c1OC)-c1ccc(OC)c(=O)cc1[C@@H](NC=O)CC2	-6	/	/	/	/
CCOC(=O)N=Nc1c(O)n(CC(=O)OC)c2ccccc12	-2	-10%	6%	-9%	-12%
CCCc1ccc(OC(=O)c2cccs2)cc1	0	-13%	-5%	-12%	-11%
COc1ccc(/C=C\c2onc(C)c2S(=O)(=O)N2CCC(C(=O)Nc3ccc(Cl)cc3)CC2)cc1	/	?	-9%	-25%	-1%
CCOc1ccccc1N(C)C(=O)NCc1noc2ccccc12	/	-3%	-19%	-15%	-9%
COc1cc2cc3c(N)c(C(=O)NCc4ccco4)sc3nc2cc1OC	1	-5%	-26%	?	14µM*
CCSC1=NC2(CCN(C(=O)NC3CCCCC3)CC2)N=C1c1ccc(OC)cc1	/	-1%	-21%	-16%	?
OCCN1CCN(C(c2ccccc2Cl)c2sc3nc(-c4ccco4)nn3c2O)CC1 (configuration not stated)	/	?	-23%	-4%	0%
COc1ccc(NC(=O)c2cc3c(-c4ccc(OC)c(OC)c4)nn(C)c3s2)cc1OC	0	-2%	-20%	3.5µM*[quencher]	?
Cn1c2c(c(=O)n(C)c1=O)C(c1ccccc1F)C(C#N)=C(N)O2 (configuration not stated)	1	?	-7%	-19%	20µM*
CCOc1cccc2cc(-c3nc4sc(C(=O)Nc5ccc(C)cc5)c(C)c4c(=O)[nH]3)c(=O)oc12	/	?	54%	-18%	-8%
CCN1C(=O)NC(c2ccccc2)C1=O (configuration not stated)	/	/	-19%	/	/
Cc1nnc2n(C3CCCCC3)c(=O)c3c4c(sc3n12)CCC4	-1	6%	/	14µM*[quencher]	13µM*
COc1cc2c(cc1OC)n(CC(=O)c1ccc(C)cc1C)c(=O)n1nc(CCn3nc(C)cc3C)nc21	/	-10%	-17%	-9%	-4%
COc1cccc(NC(CNS(=O)(=O)c2ccc(Cl)cc2)c2ccccc2)c1 (configuration not stated)	/	10%	-23%	10µM*[quencher]	-9%
O=C(c1ccccc1)c1c2c(cc3sc4ccccc4[n+]13)-c1cccc3cccc-2c13	0	?	?	?	6.3µM*
SMILES	Coupling enz	Tau FP inhib	USP1-UAF1 inh	Tau fluor counter	Tau fibril ThT
CCN(C(=O)c1coc(=O)c2ccccc12)c1ccccc1C	/	-10%	-17%	-12%	0%
O=S(=O)(NCCc1csc2nc(-c3ccc(Cl)cc3)nn12)c1ccc(Oc2ccccc2)cc1	/	?	-1%	-2%	7%
CCOC(=O)c1c(Nc2ccccc2)sc(/C=C2\C=Nc3ccccc32)c1O	1	0%	-3%	?	-14%
N#Cc1cc(N)ccc1Sc1ccc(Cl)cc1	-5	-1%	-10%	16µM*[quencher]	-15%
Cc1[nH]oc(=O)c1N=Nc1c(Cl)cccc1Cl	9	-7%	-8%	-7%	?
CCCOc1ccc(C(=O)Nc2ccc(N3CCN(C(C)=O)CC3)cc2)cc1	-3	-3%	-11%	-19%	2.2µM*
